hNpr1 antagonist – Natriuretic polypeptide receptor (hNpr1) antagonism - Primary qHTS. Atrial natriuretic peptide receptor 1 (Homo sapiens), P16066. Potency, µM (series often up to 46.3 µM), for the others: at the top dose activity change, negative = inhibition, actives largely listed as inhibitors. HEK293 hNpr1 GloSensor cGMP, ANP-stimulated luminescence. AID 1347048, 2019. 76,000 tested, 1.6% active; calls by dose curve; note: nearly all actives have a fitted effect of over 60% in size
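Compound pre-incubated 30 min at room temperature on GloSensor-loaded HEK293 cells stably carrying hNpr1 and the pGS-40F cGMP biosensor. Stimulation uses hNppA at 0.1 nM final; luminescence is taken at baseline and 20 min post-agonist.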
FLuc inh – Firefly luciferase inhibition profiling of diverse chemical library using quantitative high-throughput screening | Luciferin 4-monooxygenase (Photinus pyralis), P08659 | purified P. pyralis luciferase, luminescence, biochemical | Potency, µM (top dose mostly 115 µM), most hits filed as inhibitors | 76,000 tested, 2.5% active | AID 1347043, 2019; note: nearly all actives have a fitted effect of over 65% in size
Target sequence (P08659 whole entry, looked up): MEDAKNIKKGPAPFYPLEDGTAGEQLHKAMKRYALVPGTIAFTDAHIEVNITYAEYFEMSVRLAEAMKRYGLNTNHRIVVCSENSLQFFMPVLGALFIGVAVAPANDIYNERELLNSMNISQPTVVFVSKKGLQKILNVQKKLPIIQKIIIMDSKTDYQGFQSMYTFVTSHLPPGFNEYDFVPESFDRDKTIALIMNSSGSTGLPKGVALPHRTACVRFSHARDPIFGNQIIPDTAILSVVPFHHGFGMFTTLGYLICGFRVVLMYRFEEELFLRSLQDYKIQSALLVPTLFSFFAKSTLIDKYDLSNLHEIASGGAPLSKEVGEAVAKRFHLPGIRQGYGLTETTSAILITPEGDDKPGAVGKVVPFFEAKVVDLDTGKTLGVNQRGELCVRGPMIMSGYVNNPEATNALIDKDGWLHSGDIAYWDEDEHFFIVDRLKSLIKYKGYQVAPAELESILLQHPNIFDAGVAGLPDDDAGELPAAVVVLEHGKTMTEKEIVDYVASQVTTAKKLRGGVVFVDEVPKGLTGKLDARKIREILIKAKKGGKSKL
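Luminescence read by CCD imaging after purified firefly luciferase (10nM final) was added to substrate buffer holding 10uM D-luciferin and 10uM ATP, pH 7.5, pre-dosed with compound.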
NIH3T3 tox – Cytotoxic Profiling in NIH 3T3 Cell Line of Diverse Libraries Using Quantitative High-Throughput Screening | NIH 3T3 viability, CellTiter-Glo ATP luminescence, 48-72 h | Potency, µM (doses to about 96.7 µM), inactives show at the highest dose activity change, negative = cytotoxicity, most hits filed as inhibitors | 94,000 tested, 4.3% active; note: nearly all actives have a fitted effect of over 55% in size
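Cells were seeded at 400 per well, treated with pin-transferred compound, and kept 48 or 72 hr at 37 °C before CellTiter-Glo addition and luminescence imaging of cellular ATP.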
HEK cytotox – Cytotoxic Profiling in HEK 293 Cell Line of Diverse Libraries Using Quantitative High-Throughput Screening; HEK 293 viability, ATP luminescence (CellTiter-Glo), 48-72 h; Potency, µM (top dose mostly 115 µM), for the others: at the top dose activity change, negative = cytotoxicity, actives largely listed as inhibitors; 94,000 tested, 6.6% active; AID 1345083, 2018; note: nearly all actives have a fitted effect of over 60% in size
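Viability of HEK 293 cells, plated at 250 cells/well, was judged by cellular ATP after compound treatment for 48 or 72 hr. Luminescence was imaged 10 min after CellTiter-Glo addition at room temperature.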
Numbers without * were called inactive; i = inactive; ? = inconclusive; nt = not tested or not shown; [ ] = another dose, or the depositor's remark. A selection: hits, their analogues and other compounds. The true share with any hit is near 11%. Unless noted, calls come from the whole dose curve; as a rule, active = well fitted curve in the direction sought with a large enough effect; inconclusive = small, poorly fitted or top-dose-only effect, or another doubt; inactive = no such curve, though single readings can be large; an effect the other way counts as inactive or inconclusive. % is set by controls: 0 for no effect and ±100 for the full control effect; potency is the fitted concentration of half-maximal effect.

SMILES	hNpr1 antagonist	FLuc inh	NIH3T3 tox	HEK cytotox
CCOC(=O)C1CCN(C(=O)c2cc(-c3cc(Cl)cc(Cl)c3)c3nncn3n2)CC1	nt	nt	-5%	-1%
Clc1ccc(CNC2(Cc3cc(COc4ccccc4)on3)COC2)cc1	-21%[70.6 µM]	i	?	79µM*
COc1ccccc1-c1[nH]nc2ncc(C(=O)NCc3ccccc3)nc12	2%[70.6 µM]	i	-29%[138 µM]	?
O=C(NCCc1ccc(Cl)cc1)c1ccc2nnc(C3CCCC3)n2c1	nt	nt	35µM*	?
O=C(NCCN1CCOCC1)c1cc(-c2cc(Cl)cc(Cl)c2)c2nncn2n1	nt	nt	-19%	2%
COc1ccc(CN2Cc3[nH]nc(-c4ccc(C(=O)N5CCOCC5)cc4)c3CC2=O)cc1	-7%	i	-24%	79µM*
O=C(O)C1CCc2sc(C(=O)N3CCCCCC3)cc2C1 (stereo unspecified)	5%	16µM*	?	0%
COc1ccccc1-c1cc(C(=O)N2CCN(c3ncccn3)CC2)nn2cccc12	nt	nt	i	i
Oc1ccccc1CN1CCNc2cnc(-c3ccccc3)cc2C1	?	i	?	63µM*
CSc1ccc(-c2ccc3c(c2)C(=O)N2CCN(C(=O)C4CCCCC4)C[C@@H]2C(=O)N3)cc1	-13%	i	?	?
CNC(=O)C1(C)CN(Cc2ccccc2)Cc2ccc(NCC(C)C)nc21 (stereo unspecified)	?	i	?	?
CC(C(=O)N1CC(Oc2ccc(-c3noc(-c4ccncc4)n3)cc2)C1)c1ccccc1 (stereo unspecified)	nt	nt	25µM*	?
CC1=C[C@@H](CNC(=O)CC2(CC(=O)O)CCCC2)[C@H](C(C)C)C[C@H]1Cc1nc2ccc(F)cc2[nH]1	-14%	i	-17%	-15%
O=C(c1ccco1)N1CC(F)(F)C[C@H]1c1nc(-c2ccncc2)no1	0%	i	-17%	i
CCOC(=O)C1CCN(C(=O)Cc2ccc(N(Cc3ccccc3)C(=O)c3ccco3)cc2)CC1	-23%	i	?	40µM*
O=c1c2nc(-c3ccccc3)ccc2ncn1-c1ccccc1	-2%[70.6 µM]	i	?	?
COCC1CN(S(=O)(=O)c2cc(F)ccc2C)CC12CCNCC2 (stereo unspecified)	1%	i	-27%	-20%
COc1ccc(C(=O)N2CCCC(C(=O)N3CCC(c4nc5ccncc5[nH]4)C3)C2)cc1 (stereo unspecified)	nt	nt	-15%	-9%
O=S(=O)(c1ccccc1)N1CCc2nnc(C3CC3)n2CC1	nt	nt	-19%	1%
COc1ccccc1C(=O)N1CC(Oc2cccc(-c3nc(-c4ccccc4)no3)c2)C1	-10%	7.9µM*	32µM*	45µM*
Cc1ccc(-c2ncc(C(=O)Nc3cccc(Br)c3)c(-c3ccncc3)n2)cc1	-12%	i	?	25µM*
CCN1c2cc(C(=O)Nc3cccc(OC)c3)ccc2C(=O)N2CCCCCC21 (stereo unspecified)	-7%	i	?	32µM*
CC(=O)N1CCCC(C(=O)N2CCC(N3Cc4cccn4C3=O)CC2)C1 (stereo unspecified)	nt	nt	3%	i
CC(=O)N1CCN(C(=O)c2nc3sccn3c2-c2ccc(C(F)(F)F)cc2)CC1	nt	nt	-18%	i
COC(=O)[C@@H]1Cc2c([nH]c3ccccc23)[C@H]2C[C@@H](NCc3cccnc3)C[C@@H](c3ccc(F)cc3)N21	-3%	i	20µM*	22µM*
O=C(C1CCCN1Cc1ccc(-c2cncnc2)cc1)N1CCCC1 (stereo unspecified)	nt	nt	0%	i
Cc1nn(-c2ccccc2)c2c1C(C)N(CC1CN(Cc3cccc(C(F)(F)F)c3)C1)C2=O (stereo unspecified)	nt	nt	?	28µM*
Cc1cccc(C(=O)Nc2c(N3CCCCC3)c(-c3cccc(F)c3)nn2C)c1	nt	nt	45µM*	40µM*
